{"source": "ChEMBL document CHEMBL4513216", "about": "“Probing the Open Global Health Chemical Diversity Library for Multistage-Active Starting Points for Next-Generation Antimalarials” (ACS Infect Dis, 2020)", "note": "The campaign covered roughly 68,000 compounds. About 2,700 (4%) showed an effect of 50% or more. The entries come from a sample that favours strong results as a whole.", "data": [{"system": "Plasmodium berghei", "assay": "Screen against P. berghei liver stage (PbLuc), transformed with Luciferase, at 2uM", "assay_type": "functional, HepG2", "settings": "tested at 2 uM", "units": {"INHIBITION": "%"}, "values": [{"smiles": "O=S(=O)(N1CCCCC1)N1CCC(Oc2cnccn2)CC1", "INHIBITION": 41.98}, {"smiles": "CN(C)C(=O)CN1CCC2(C1)CN(CC1CCOC1)C2", "note": "(configuration not stated)", "INHIBITION": -54.01}, {"smiles": "C/C(=C\\c1ccccc1)CN1CCCC(c2nnc3n2CCNCC3)C1", "note": "(configuration not stated)", "INHIBITION": 36.51}, {"smiles": "CN(C)CCN1CCC2(CCN(C(=O)c3ccc(F)cc3)CC2)C1=O", "INHIBITION": -16.42}, {"smiles": "CCCc1n[nH]c(C2CN(C(=O)CCCn3ccnc3C)CCO2)n1", "note": "(configuration not stated)", "INHIBITION": -15.07}, {"smiles": "CSc1ccc(NCc2csc(CS(C)(=O)=O)n2)cc1F", "INHIBITION": 28.95}, {"smiles": "CN1CCN(C2COC3(CCN(Cc4ccc(F)cc4)CC3)C2)CC1", "note": "(configuration not stated)", "INHIBITION": -0.38}, {"smiles": "Cc1ccc2cc(C(=O)N3CCC(O)(C(F)(F)F)CC3)ccc2n1", "INHIBITION": -13.42}, {"smiles": "CCn1ncc(C(=O)NCCc2nc(-c3ccncc3)n[nH]2)c1C", "INHIBITION": 9.61}, {"smiles": "CCn1cnnc1C1CCN(C(=O)c2cccc(OC)c2OC)CC1", "INHIBITION": 66.2}, {"smiles": "O=C(CCO)N[C@H]1CN(CC2CCC2)C[C@@H]1c1ccccc1", "INHIBITION": 75.86}, {"smiles": "CN1CCCC[C@@H]2[C@H]1[C@@H](c1ccccc1)CCN2S(=O)(=O)N1CCCC1", "INHIBITION": 49.9}, {"smiles": "Cc1noc(C)c1CC(=O)N1CCC(c2ccn3nccc3n2)CC1", "INHIBITION": 52.57}, {"smiles": "Cn1c(=O)c2c(n3ncnc13)NC(=O)CC2c1cccc(F)c1", "note": "(configuration not stated)", "INHIBITION": 5.31}, {"smiles": "Cn1cc(C(=O)Nc2ccc3c(c2)CN(C(=O)C2CC2)CC3)nn1", "INHIBITION": 0}, {"smiles": "Cc1ccc(S(=O)(=O)N2CCCCC(N3CCN(C)CC3)C2)cc1F", "note": "(configuration not stated)", "INHIBITION": 50.3}, {"smiles": "O=C(CN1C(=O)c2ccccc2C1=O)N1CCOC2(CCOCC2)C1", "INHIBITION": 13.46}, {"smiles": "CC(C)(NCC(=O)NCC1CC1)c1ccc2c(c1)OCCO2", "INHIBITION": -51.94}, {"smiles": "COCCN1CCC2(CC1)CN(C(=O)Cc1cccnc1)CCO2", "INHIBITION": 35.89}, {"smiles": "Cc1ncc(CNC(C)(C)CO)c2cc(C(=O)c3ccc(Br)cc3)oc12", "INHIBITION": 61.06}, {"smiles": "CNC(=O)[C@H]1C[C@H]2CN(C(=O)Nc3ccccc3)C[C@@H]1O2", "INHIBITION": 7.35}, {"smiles": "COCCN1CCC(CNC(=O)C2(c3cccc(C)c3)CC2)C1", "note": "(configuration not stated)", "INHIBITION": 43.79}]}]}
